Data taken from PubChem BioAssay (Tox21).
A number with no mark means an inactive call. Activity calls are given as the source filed them. Calls come from the whole dose curve; as a rule, active = well fitted curve in the direction sought with a large enough effect in the repeat runs; inconclusive = weak or mixed curves; inactive = flat fitted curve, though single readings scatter.

assay: qHTS assay to test for compound auto fluorescence at 590 nm (red) in HEK293 cell free culture (AID 720683); details: cell-free medium autofluorescence, Ex540/Em590 red; series mostly up to 91.3 µM; fluorescence, % of fluorescent control: at the top concentration
Excerpt: U.S. Tox21 Program National Center for Advancing Translational Sciences [NCATS] NIH Chemical Genomics Center [NCGC] U.S. Environmental Protection Agency [EPA] National Institutes of Environmental Health Sciences [NIEHS] National Toxicology Program [NTP] U.S. Food and Drug Administration [FDA] Tox21 Assay Overview: Compound auto fluorescence often interferes with screening of the compound library against various biological targets and signaling pathways. Some of these compounds may have fluorophoric properties. Such properties may interfere with the assay outputs resulting in false positives and/or negatives. To decrease such complications and ensure the compound activities are relevant in terms of biological response, the Tox21 10K compound library was screened for auto fluorescence. From the fluorophores used as reporter signals in our screening assays, the auto fluorescence equivalencies of compounds against three fluorophores have been evaluated: Triamterene, Fluorescein and Rose Bengal sodium for blue, green and red fluorescence, respectively. The fluorescence intensities were measured using Excitation/Emission wavelengths at 405/460nm, 485/535nm and 540/590nm for blue, green and red labels, respectively. This assay includes the red fluorescence data.
Tox21 Assay Protocol Summary: 5 uL of culture medium (DMEM containing 10% FBS) per well was dispensed into black wall/clear bottom 1536-well plates using a Multidrop Combi Dispenser (ThermoFisher Scientific, Waltham, MA). After 23 nL compound or DMSO vehicle was transferred into assay plate by a pintool work station (Kalypsys, San Diego, CA), fluorescence intensities in the assay plates were measured by an Envision (PerkinElmer, Shelton, CT) plate reader using three labels for measuring blue, green and red fluorescence at […] 460, 535 and 590nm respectively.
% is set by controls: 0 for no effect and ±100 for the full control effect.

Row | SMILES | fluorescence, % of fluorescent control | outcome
1 | COc1cc(NS(=O)(=O)c2ccc(N)cc2)ncn1 | -0.0018% [at 18.6 µM] | 
2 | C=CCN(CC=C)CC=C | -0.088% | 
3 | Cc1cc(O)c(Cl)cc1C | -0.0206% | 
4 | COc1cc(OC)cc(OC)c1 | -0.0678% [at 46 µM] | 
5 | CC/C=C/CCCCCCCCCCOC(C)=O | -0.0591% | 
6 | CN(C)CCc1c[nH]c2ccc(CS(=O)(=O)N3CCCC3)cc12 | 0.434% [at 46 µM] | 
7 | c1coc(Cn2cccc2)c1 | 0.0141% | 
8 | CC(CN1CC(=O)NC(=O)C1)N1CC(=O)NC(=O)C1 (stereo not given) | 0.257% | 
9 | CCN1CCN(C(=O)N[C@@H](C(=O)N[C@@H]2C(=O)N3C(C(=O)O)=C(CSc4nnnn4C)CS[C@H]23)c2ccc(O)cc2)C(=O)C1=O | 0.0401% [at 46 µM] | 
10 | C/C=C(\C)C=O | 0.146% | 
11 | Cc1nc2ccc(Cl)cc2[nH]1 | 0.0485% | 
12 | CC(C)(O)CCCC1=CCC(C=O)CC1 (stereo not given) | 0.0616% [at 95.7 µM] | 
13 | CCCCCCC(=O)c1ccccc1 | -0.0225% | 
14 | CC/C=C\CCOC(=O)c1ccccc1 | -0.144% | 
15 | C=C(C)C(=O)OCCCC | 0.077% [at 95.7 µM] | 
16 | C=CC(=O)OCC[N+](C)(C)C | -0.0113% | 
17 | CCOC(=O)COc1ccc2c(C)c(CCN(CC)CC)c(=O)oc2c1Cl | 0.343% [at 46 µM] | 
18 | C=CCOC(=O)CCCCCCCC | 0.0428% | 
19 | CCCOc1ccc(C(=O)OCCN(CC)CC)cc1N | -0.0537% [at 46 µM] | 
20 | COc1cnc(NS(=O)(=O)c2ccc(N)cc2)nc1 | -0.0163% [at 18.6 µM] | 

Row | SMILES | fluorescence, % of fluorescent control | outcome
21 | O=C(O)/C=C(\CC(=O)O)C(=O)O | -0.0375% [at 46 µM] | 
22 | COc1cc(C(=O)NC2CCCNC2)cc(OC)c1OC (stereo not given) | 0.327% [at 46 µM] | 
23 | CC(C)C(C)C | -0.816% | 
24 | C[C@@H]1CC[C@@]2(OC1)O[C@H]1C[C@H]3[C@@H]4CC[C@H]5C[C@@H](O)CC[C@]5(C)[C@H]4CC(=O)[C@]3(C)[C@H]1[C@@H]2C | 0.195% [at 18.6 µM] | 
25 | C/C(Cl)=C/CCl | -0.0282% [at 95.7 µM] | 
26 | CCNC(=O)C(C)OC(=O)Nc1ccccc1 (stereo not given) | 0.032% | 
27 | COC(=O)c1ccccc1Cl | 0.0093% | 
28 | NNC(=O)OCc1ccccc1 | 0.031% | 
29 | C=COCCCCO | -0.467% | 
30 | CC(O)CCCCn1c(=O)c2c(ncn2C)n(C)c1=O (stereo not given) | -0.122% [at 46 µM] | 
31 | CCCc1ccc(O)c(OC)c1 | -0.0377% | 
32 | O=P(O)(O)C(O)(Cc1cccnc1)P(=O)(O)O | -0.0216% [at 46 µM] | 
33 | CCCC(C)C(O)CC (stereo not given) | -0.168% | 
34 | O=S(=O)(O)CC(O)CCl (stereo not given) | 0.0597% | 
35 | Cc1cccc(N)n1 | -0.577% [at 95.7 µM] | 
36 | CC(C)(C)c1ccc(N)cc1 | 0.127% | 
37 | C[C@@H]1NC(=O)[C@@H](N)CNC(=O)[C@H](C2CCNC(N)=N2)NC(=O)/C(=C/NC(N)=O)NC(=O)[C@H](CNC(=O)C[C@@H](N)CCCN)NC1=O (stereo not given in full) |  | inactive
38 | Cc1cc(N)no1 | -0.0246% [at 95.7 µM] | 
39 | Cc1ccc(O)c(C(=O)c2ccccc2)c1 | 0.0761% | 
40 | CSC(=O)c1cccc2nnsc12 | 0.266% | 
